Assay results reported in PubChem BioAssay (NCI).
This is part of a sample that, as a whole, favours compounds with a hit. Of some 79,000 tested, about 15% had one in any assay. Active and inactive are the calls of the source. Rule as the data show it: active = growth inhibition above about 70%; inactive = the rest.

What was measured:
[1] = NCI Yeast Anticancer Drug Screen. Data for the rad52 strain (AID 147);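 also: 0% = growth of vehicle-treated control cultures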; settings: S. cerevisiae rad52 mutant growth inhibition, active compounds read high
Method in brief: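 Growth of repair-deficient yeast cells was compared between compound-treated and vehicle-treated cultures to give percent inhibition.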

[2] = NCI Yeast Anticancer Drug Screen. Data for the wt1 strain (AID 149);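 also: 0% = growth of vehicle-treated wt1 cultures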; settings: S. cerevisiae wt1 strain (SPY 50644) growth inhibition, active compounds read high
Method in brief: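 Compounds are added to wt1 yeast cultures. Growth is then measured. Inhibition is expressed relative to vehicle-treated controls.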

[3] = NCI Yeast Anticancer Drug Screen. Data for the rad50EPP+ strain (AID 151);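 also: 0% = growth of vehicle-treated control cultures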; settings: S. cerevisiae rad50 mutant strain, active compounds read high
Method in brief: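 Measured: growth inhibition of rad50EPP+ yeast. Reference: vehicle-treated controls. Screen uses strains with defined genetic alterations in DNA damage repair or cell cycle control.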

[4] = NCI Yeast Anticancer Drug Screen. Data for the mgt1 strain (AID 153); settings: S. cerevisiae mgt1 mutant growth inhibition, active compounds read high
Method in brief: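 Compounds were applied to mgt1 mutant yeast, and growth was then compared against vehicle-treated control cultures to give percent inhibition.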

[5] = NCI Yeast Anticancer Drug Screen. Data for the rad50 strain (AID 155);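 also: 0% = growth of vehicle-only cultures of the same strain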; settings: S. cerevisiae rad50 strain growth inhibition, active compounds read high
Method in brief: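 Inhibition values express reduced yeast growth in compound-treated cultures relative to vehicle-treated controls.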

[6] = NCI Yeast Anticancer Drug Screen. Data for the mec2-1 strain (AID 157); settings: S. cerevisiae mec2-1 strain, active compounds read high
Method in brief: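 Compounds were applied to mec2-1 yeast cells. Their growth was then compared with that of vehicle-treated cultures to give growth inhibition.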

[7] = NCI Yeast Anticancer Drug Screen. Data for the rad14 strain (AID 159);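 also: 0% = growth of vehicle-treated control cultures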; settings: S. cerevisiae rad14 strain growth inhibition, active compounds read high
Method in brief: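 A mutant yeast strain defective in DNA damage repair is treated with compound; inhibition of its growth is scored against untreated, vehicle-exposed cultures.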

[8] = NCI Yeast Anticancer Drug Screen. Data for the sgs1 mgt1 strain (AID 161);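 also: 0% = growth of cultures given vehicle only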; settings: S. cerevisiae sgs1 mgt1 strain, active compounds read high
Method in brief: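 Yeast cells carrying a defined DNA-repair defect were exposed to test compounds. Growth inhibition was measured relative to vehicle-treated controls.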

[9] = NCI Yeast Anticancer Drug Screen. Data for the CLN2oe strain (AID 163);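 also: 0% = growth of vehicle-only control cultures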; settings: S. cerevisiae CLN2oe strain, active compounds read high
Method in brief: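 Cells of an engineered yeast line with disturbed cell-cycle regulation are treated with compound. Inhibition of growth is then calculated relative to the vehicle-treated reference.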

[10] = NCI Yeast Anticancer Drug Screen. Data for the cln2 rad14 strain (AID 165);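 also: 0% = growth equal to vehicle treated cultures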; settings: S. cerevisiae cln2 rad14 strain, active compounds read high
Method in brief: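 Strain: cln2 rad14 yeast, altered in cell cycle control and DNA damage repair. Read-out: growth inhibition vs vehicle.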

[11] = NCI Yeast Anticancer Drug Screen. Data for the bub3 strain (AID 167); settings: S. cerevisiae bub3 mutant strain, active compounds read high
Method in brief: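 Steps: expose the mutant yeast strain to compound; grow alongside vehicle-treated cultures; measure growth; express inhibition against the vehicle cultures.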

[12] = NCI Yeast Anticancer Drug Screen. Data for the wt2 strain (AID 169);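 also: 0% = growth of vehicle-treated yeast cultures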; settings: S. cerevisiae wt2 strain growth inhibition, active compounds read high
Method in brief: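 Growth of compound-treated yeast is measured and expressed as inhibition relative to vehicle-only controls.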

[13] = NCI Yeast Anticancer Drug Screen. Data for the mlh1 strain (AID 171);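 also: 0% = growth of vehicle-treated control cultures of the same strain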; settings: S. cerevisiae mlh1 strain growth inhibition, active compounds read high
Method in brief: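 Test agents were incubated with yeast bearing a defined DNA damage repair or cell cycle control alteration; values are growth inhibition normalised to vehicle-treated cultures.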

[14] = NCI Yeast Anticancer Drug Screen. Data for the sgs1 strain (AID 173);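 also: 0% = growth of vehicle-only control cultures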; settings: S. cerevisiae sgs1 mutant, active compounds read high
Method in brief: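 Strain with an altered DNA repair or cell cycle pathway exposed to compound. Growth then measured. Value = inhibition versus vehicle control.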

[15] = NCI Yeast Anticancer Drug Screen. Data for the mlh1 rad18 strain (AID 175); settings: S. cerevisiae mlh1 rad18 strain growth inhibition, active compounds read high
Method in brief: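 A repair-deficient yeast strain is exposed to test compound, and growth is scored relative to vehicle-treated controls.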

[16] = NCI Yeast Anticancer Drug Screen. Data for the rad18 strain (AID 177); settings: S. cerevisiae rad18 mutant growth inhibition, active compounds read high
Method in brief: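 DNA-repair-defective yeast; compound treatment; growth inhibition scored against vehicle.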

[17] = at 5.0 µM (retest, dose inferred, filed as 0.5)
[18] = at 50.0 µM (retest, dose inferred, filed as 5.0)

Measured: growth inhibition

O=C1c2ccccc2-c2n[nH]c3cccc1c23
active: [1]; at 33.0 µM 84% | [1]; at 100.0 µM 78% | [3]; at 11.0 µM 86% | [3]; at 33.0 µM 88% | [3]; at 100.0 µM 73% | [5]; [17] 100% | [5]; at 33.0 µM 79% | [5]; [18] 99% | [5]; at 100.0 µM 74% | [6]; [17] 100% | [6]; [18] 100% | [8]; [18] 86% | [8]; at 50.0 µM 78.1% | [10]; [18] 87% | [11]; [18] 89% | [15]; [17] 100% | [15]; [18] 100% | [15]; at 50.0 µM 81.1%
inactive: [1]; at 1.2 µM -28% | [1]; at 3.7 µM 10% | [1]; at 11.0 µM 69% | [2]; at 1.2 µM -21% | [2]; at 3.7 µM -28% | [2]; at 11.0 µM -12% | [2]; at 33.0 µM 10% | [2]; at 100.0 µM 11% | [3]; at 1.2 µM 7% | [3]; at 3.7 µM 69% | [4]; at 1.2 µM -40% | [4]; at 3.7 µM -32% | [4]; at 11.0 µM -10% | [4]; at 33.0 µM 27% | [4]; at 100.0 µM 32% | [5]; at 1.2 µM -21% | [5]; at 3.7 µM 29% | [5]; at 11.0 µM 67% | [5]; at 50.0 µM 69.2% | [6]; at 1.2 µM -67% | [6]; at 3.7 µM -38% | [6]; at 11.0 µM -5% | [6]; at 33.0 µM 26% | [6]; at 50.0 µM 54.3% | [6]; at 100.0 µM 46% | [7]; at 1.2 µM -18% | [7]; at 3.7 µM -24% | [7]; at 11.0 µM -6% | [7]; at 33.0 µM 23% | [7]; at 100.0 µM 28% | [8]; [17] -5% | [9]; at 1.2 µM -52% | [9]; at 3.7 µM -21% | [9]; at 11.0 µM -26% | [9]; at 33.0 µM -6% | [9]; at 100.0 µM 1% | [10]; [17] 44% | [10]; at 50.0 µM 38.9% | [11]; at 1.2 µM -1% | [11]; at 3.7 µM -15% | [11]; [17] 0% | [11]; at 11.0 µM 22% | [11]; at 33.0 µM 46% | [11]; at 50.0 µM 65.6% | [11]; at 100.0 µM 53% | [12]; at 1.2 µM -20% | [12]; at 3.7 µM -20% | [12]; at 11.0 µM 2% | [12]; at 33.0 µM 41% | [12]; at 100.0 µM 36% | [13]; at 1.2 µM -42% | [13]; at 3.7 µM -38% | [13]; at 11.0 µM 9% | [13]; at 33.0 µM 39% | [13]; at 100.0 µM 58% | [14]; at 1.2 µM -39% | [14]; at 3.7 µM -16% | [14]; at 11.0 µM 3% | [14]; at 33.0 µM 35% | [14]; at 100.0 µM 27% | [16]; at 1.2 µM -49% | [16]; at 3.7 µM -32% | [16]; at 11.0 µM -1% | [16]; at 33.0 µM 33% | [16]; at 100.0 µM 50%

CNC(=O)OCc1c(COC(=O)NC)c(-c2ccc(-c3ccccc3)cc2)n(C)c1C
inactive: [1]; at 1.2 µM -36% | [1]; at 3.7 µM -41% | [1]; at 11.0 µM -27% | [1]; at 33.0 µM 26% | [1]; at 100.0 µM 68% | [2]; at 1.2 µM -7% | [2]; at 3.7 µM -16% | [2]; at 11.0 µM -12% | [2]; at 33.0 µM 10% | [2]; at 100.0 µM 23% | [3]; at 1.2 µM -33% | [3]; at 3.7 µM -31% | [3]; at 11.0 µM -28% | [3]; at 33.0 µM -14% | [3]; at 100.0 µM -1% | [4]; at 1.2 µM -11% | [4]; at 3.7 µM -5% | [4]; at 11.0 µM -6% | [4]; at 33.0 µM 2% | [4]; at 100.0 µM 10% | [5]; at 1.2 µM -46% | [5]; at 3.7 µM -15% | [5]; [17] 25% | [5]; at 11.0 µM -26% | [5]; at 33.0 µM 16% | [5]; at 50.0 µM 64% | [6]; at 1.2 µM -17% | [6]; at 3.7 µM -18% | [6]; [17] 16% | [6]; at 11.0 µM 3% | [6]; at 33.0 µM -8% | [6]; [18] 46% | [6]; at 50.0 µM 13.4% | [6]; at 100.0 µM 1% | [7]; at 1.2 µM -13% | [7]; at 3.7 µM -13% | [7]; at 11.0 µM -21% | [7]; at 33.0 µM 13% | [8]; [17] -5% | [8]; [18] 25% | [8]; at 50.0 µM -2.7% | [9]; at 1.2 µM -29% | [9]; at 3.7 µM -2% | [9]; at 11.0 µM -20% | [9]; at 33.0 µM -5% | [9]; at 100.0 µM -9% | [10]; [17] 24% | [10]; [18] 56% | [10]; at 50.0 µM -6.8% | [11]; at 1.2 µM -10% | [11]; at 3.7 µM -15% | [11]; [17] -8% | [11]; at 11.0 µM -15% | [11]; at 33.0 µM 0% | [11]; [18] 23% | [11]; at 50.0 µM -13.5% | [11]; at 100.0 µM -1% | [12]; at 1.2 µM -30% | [12]; at 3.7 µM -29% | [12]; at 11.0 µM -15% | [12]; at 33.0 µM -27% | [12]; at 100.0 µM 23% | [13]; at 1.2 µM -1% | [13]; at 3.7 µM 10% | [13]; at 11.0 µM -11% | [13]; at 33.0 µM 11% | [13]; at 100.0 µM -1% | [14]; at 1.2 µM -26% | [14]; at 3.7 µM -25% | [14]; at 11.0 µM -32% | [14]; at 33.0 µM -26% | [14]; at 100.0 µM 59% | [15]; [17] 24% | [15]; at 50.0 µM 58.8% | [16]; at 1.2 µM -25% | [16]; at 3.7 µM -42% | [16]; at 11.0 µM -61% | [16]; at 33.0 µM -42% | [16]; at 100.0 µM 52%
active: [5]; [18] 85% | [5]; at 100.0 µM 70% | [7]; at 100.0 µM 75% | [15]; [18] 75%
